Most compounds without a hit are left out; they make up all but 9.4% or so of the library.
NPC1 prom act – activators of NPC1 promoter. Huh7 NPC1 promoter luciferase reporter, 24 h. Potency, µM (series often up to 9.22 µM), without a hit: at the highest dose activation, actives largely listed as activators. 2.4% of 320,000 active; also: % of control where 0% means no effect; nearly all actives have a fitted effect of over 60% in size
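Luminescence from an NPC1 promoter-driven luciferase reporter in stably transfected Huh7 cells was measured after 24 h compound treatment at 37 °C, followed by 10 min ambient incubation with luciferase detection reagent.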
SMN2 splice up – SMN2 splice variant enhancement. Potency, µM (highest dose often 46.1 µM), inactives show at the highest dose activity change, positive = activation, actives largely listed as activators. HEK293 SMN2-luciferase splicing reporter, luminescence, 30-36 h. 2.8% of 210,000 active; also: % of control where 0% means no effect; nearly all actives have a fitted effect of over 55% in size
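qHTS luciferase splicing reporter: luminescence rises when SMN2 exon 7 is included in transfected HEK293 cells. Compound exposure lasted 30-36 h at 37C, with 4.5 mM final sodium butyrate as control, followed by a ONE-Glo read.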
ELG1 DNA repair – inhibitors of ELG1-dependent DNA repair in HEK293T cells; 2.3% of 330,000 active; AID 504467; HEK293T ELG1-luciferase reporter, luminescence, 16 h; DNA damage induced by 5-fluorouridine; Potency, µM (highest dose often 46.1 µM), for the others: at the highest dose activity change, negative = inhibition, usual class: inhibitors; also: % is scaled to controls: 0 for no effect and ±100 for the full control effect; nearly all actives have a fitted effect of over 55% in size
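DMSO vehicle served as the neutral condition. Each well held 2,000 cells given 5-fluorouridine plus compound; after 16 hr at 37 °C/5% CO2, ONE-Glo was added and luciferase measured 30 min later.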
Rab9 prom act – Rab9 promoter activation | Huh7 Rab9 promoter-luciferase reporter, luminescence, 24 h | Potency, µM (highest dose often 9.22 µM), inactives show at the top dose activation, negative = inhibition, usual class: activators | 2.8% of 320,000 active | AID 485297; also: % of control where 0% means no effect; nearly all actives have a fitted effect of over 60% in size
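Stable Rab9-luc Huh7, 1500 cells/well, 2 h settle; cmpd in DMSO, 24 h, 37 °C/5% CO2; luciferase reagent 10 min RT; luminescence.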
FLuc counter – inhibits or activates purified firefly luciferase, miR-21 counter-screen. 6.9% of 360,000 active. Potency, µM (top dose mostly 57.5 µM), for the others: top-dose activity change, negative = inhibition, hits mostly inhibitors. AID 588342. P08659. purified FLuc, Km substrates, luminescence inhibition;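 also: plate controls were vehicle for no effect and reference inhibitor for full effect; nearly all actives have a fitted effect of over 55% in size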
Target sequence (P08659 whole entry, looked up): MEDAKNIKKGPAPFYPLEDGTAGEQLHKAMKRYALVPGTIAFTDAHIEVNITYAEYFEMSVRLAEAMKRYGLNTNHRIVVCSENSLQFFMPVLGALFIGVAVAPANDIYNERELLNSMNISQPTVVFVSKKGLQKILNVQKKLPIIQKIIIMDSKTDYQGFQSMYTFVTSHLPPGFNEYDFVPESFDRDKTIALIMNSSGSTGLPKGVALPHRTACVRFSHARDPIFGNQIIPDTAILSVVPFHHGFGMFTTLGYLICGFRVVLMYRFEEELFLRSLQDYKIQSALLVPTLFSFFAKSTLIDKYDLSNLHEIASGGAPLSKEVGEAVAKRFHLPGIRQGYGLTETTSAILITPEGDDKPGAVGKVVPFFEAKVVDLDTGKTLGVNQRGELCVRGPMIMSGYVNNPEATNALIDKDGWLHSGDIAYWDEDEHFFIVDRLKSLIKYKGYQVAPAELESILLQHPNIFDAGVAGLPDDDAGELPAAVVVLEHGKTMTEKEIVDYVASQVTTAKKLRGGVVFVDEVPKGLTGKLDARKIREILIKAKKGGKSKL
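Purified P. pyralis luciferase (10nM final) with 10uM D-luciferin and 10uM ATP (Km levels) in 50mM Tris acetate pH 7.5, 10mM Mg acetate, 0.01% Tween-20, 0.05% BSA; qHTS 6-point titration, ~60 µM downward; luminescence read.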
ELG1 genotoxic – genotoxicity induction in ELG1-luciferase HEK293T cells; HEK293T ELG1-luciferase reporter, luminescence, 16 h; Potency, µM (highest dose often 46 µM), without a hit: top-dose activity change, positive = activation, actives largely listed as activators; 1.3% of 330,000 active; also: % of control where 0% means no effect; nearly all actives have a fitted effect of over 60% in size
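HEK293T cells expressing luciferase-tagged ELG1 were exposed to compound or DMSO vehicle for 16 hr at 37 °C and 5% CO2. Luciferase activity was then measured with ONE-Glo after 30 min at room temperature.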
* marks the source's active call; other numbers are inactive results; u = inconclusive; x = no result given; [ ] = remark or other dose. Calls follow the shape of the dose curve; as a rule, active = well fitted curve in the direction sought with a large enough effect; inconclusive = small, poorly fitted or top-dose-only effect, or another doubt; inactive = no such curve, though single readings can be large; an effect the other way counts as inactive or inconclusive. Potency is read from the fitted curve at half-maximal effect.

SMILES	NPC1 prom act	SMN2 splice up	ELG1 DNA repair	Rab9 prom act	FLuc counter	ELG1 genotoxic
CC(C)(C)c1ccc(C(=O)N2CCCC2)s1	-7%	x	u	19%	15µM*	u
Cc1ccccc1NC(=O)CCn1nc(-c2ccccc2)c2ccccc2c1=O	x	x	x	x	-1%	x
O=C(/C=C/c1ccccc1)Nc1ccc2c(c1)OCCO2	0.5µM*	1.1µM*	u	0.45µM*	0.21µM*	u
COc1ccc([C@H]2CC(=O)C=C(c3cccc(Br)c3)C2)cc1OC	x	x	18µM*	x	x	-3%
Cn1c(=O)c(C(=O)NCc2ccccc2)c(O)c2ccccc21	u	x	17%	u	17µM*	-1%
O=C1C=C(c2cccc3c2Oc2ccccc2S3)C[C@@H](c2ccc(Cl)cc2)C1	-1%	x	21µM*	-2%	-2%	2%
Cc1cc(C)cc(C(=O)Nc2cccnc2Cl)c1	-4%	x	11%	5%	-10%	4%
COc1ccc(CNC(=O)c2ccc(N3CCCC3)c(NC(=O)NCc3ccc(F)cc3)c2)cc1	x	x	x	x	-15%	x
O=C(O)CCCC(=O)Nc1ccc(N=Nc2ccccc2)cc1	0%	5%	-4%	13%	u	5%
Cn1c(=NC(=O)c2ccco2)sc2ccccc21	u	4.5µM*	u	u	2.7µM*	4.1µM*
COc1ccccc1CN=C1Nc2ccccc2CS1	u	u	u	u	24µM*	13%
N/C(=N\OC(=O)c1cccs1)c1cccnc1	1%	x	u	0%	8.5µM*	u
CCOC(=O)c1ccc(NC(=S)N(CCN(C)C)Cc2cccs2)cc1	-8%	3.5µM*	u	-1%	-1%	-11%
COc1ccc(N2Cc3cccc(C(=O)Nc4ccc(F)cc4)c3C2=O)cc1	x	-13%	x	x	2%	x
COC(=O)c1ccc(NC(=O)Cn2nnc3ccccc32)cc1	3.5µM*	13µM*	u	2.8µM*	4.3µM*	16µM*
C(=N\Nc1nc(Nc2ccccc2)nc(N2CCOCC2)n1)/c1c[nH]c2ccccc12	-1%	6%	16µM*	-3%	4.3µM*	-8%
CCn1c(COc2cccc(C)c2)nc2ccccc21	0%	-9%	21%	-3%	u	-1%
Cc1ccc(/C=C/C(=O)Nc2nc3ccccc3[nH]2)cc1	3.2µM*	10µM*	u	1.8µM*	u	10µM*
Cc1ccc(C)c(NC(c2ccccc2)c2nnc(-c3ccccc3F)o2)c1 (stereo not given)	x	23%	x	x	15µM*	x
CCCCc1nn2c(=O)cc(COC(=O)C(C)Oc3ccccc3)nc2s1 (stereo not given)	x	x	x	x	-1%	x
CC(C)(C)Cc1nc(-c2ccc(Cl)cc2)no1	-1%	13%	u	-4%	15µM*	2%
COc1ccc2cc3cc(C(=O)N4CCN(c5ccccc5F)CC4)oc3nc2c1	x	1%	x	x	-11%	x
O=C(CSc1ccsc1[N+](=O)[O-])NCCc1ccc(Cl)cc1	2%	-13%	12%	-8%	-1%	0%
COc1ncc2nc(-c3cc(F)cc(F)c3)c(=O)n(CCC#N)c2n1	x	-10%	x	x	x	x
Cc1cc(C)c(C(=O)/C=C/c2cccc3ccccc23)c(=O)[nH]1	-10%	-80%	15µM*	-21%	-1%	-16%
SMILES	NPC1 prom act	SMN2 splice up	ELG1 DNA repair	Rab9 prom act	FLuc counter	ELG1 genotoxic
O=C(/C=C/c1cccc(O)c1)c1ccc(N2CCOCC2)cc1	u	x	u	u	1.2µM*	12%
C=CCn1c(=S)[nH]c2ccccc2c1=O	-1%	-22%	-4%	-1%	-3%	5%
O=C(OCc1nnc(-c2ccccc2)o1)c1ccco1	5%	-11%	12%	1%	24µM*	5%
Cc1cc(C)nc(NC(=NCCc2c[nH]c3ccccc23)NC(=O)Nc2ccccc2)n1	-12%	u	15µM*	0%	-2%	-8%
CCc1ccc(-c2nc(CN3CCCC(C(=O)N4CCN(c5cc(Cl)ccc5C)CC4)C3)c(C)o2)cc1 (stereo not given)	x	-53%	x	x	-10%	x
CCCCC(=O)OCC(=O)Nc1ccc(OC(F)F)cc1	0%	-16%	-4%	8%	u	1%
Cc1ccc(NC(=O)c2sc3nc4c(cc3c2N)CN(Cc2ccccc2)CC4)cc1	x	4%	x	x	-2%	x
Cc1cccc(CNC(=O)c2sc3ncnc(N(C)C4CCCCC4)c3c2C)c1	x	x	x	x	7%	x
O=C(Nc1nnc(S(=O)(=O)N2CCCC2)s1)c1cccc([N+](=O)[O-])c1	25%	x	u	22%	15µM*	7%
COc1ccccc1Oc1ncnc2c1cnn2-c1ccccc1	u	13µM*	u	4µM*	12µM*	u
COc1ccc(-c2nc(-c3ccccc3)c(-c3ccccc3)[nH]2)cc1Br	x	-11%	x	x	-9%	x
CCc1ccc(S(=O)(=O)c2nnn3c2nc(Nc2cccc(C)c2C)c2sccc23)cc1	x	x	x	x	2%	x
O=C(O)c1nnsc1-c1ccc(-c2snnc2C(=O)O)cc1	x	-7%[9.22 µM]	x	x	x	x
COc1ccc(NC(=S)Nc2ccc(N)c([N+](=O)[O-])c2)cc1	9%	16µM*	u	12%	u	u
COc1ccc(C(=O)Nc2ccc(C(=O)Nc3cccc(C)c3)cc2)cc1	-8%	x	u	-11%	3%	13µM*
Cn1cnc2nc(NCCO)nc(NCc3ccccc3)c21	x	25%	x	x	x	x
Cc1cc(NC(=O)c2cc(F)c(F)cc2Cl)no1	-1%	1%	21%	3%	-16%	3%
CC(C)c1ccc2[nH]c(O)c(N=NC(=O)c3cccc(S(=O)(=O)Nc4ccccc4Cl)c3)c2c1	9%	-2%	0%	25%	-7%	9%
CCOC(=O)c1c(NC(=O)c2cccnc2)sc(C)c1C	2%	-6%	-17%	-2%	4%	0%
COc1ccc(/C=N/N2C(=O)c3ccccc3C2=O)cc1	1%	-1%	12%	-1%	2.1µM*	-4%
COc1cc(-c2nnc(-c3ccccc3)o2)cc(OC)c1OC	-2%	16%	23µM*	-1%	-20%	-2%
COc1ccc(/C=c2\s/c(=C/C(=O)c3ccc(C)cc3)[nH]c2=O)cc1OC	-1%	-13%	u	3%	11µM*	-4%
Cc1cccc(C(=O)NCCc2nc3ccccc3n2CCC(C)C)c1	x	-16%	x	x	2%	x
O=C(COC(=O)c1ccco1)Nc1ccc(Br)cc1	2%	-5%	1%	3%	9.5µM*	-1%

Screens (PubChem)
